Test results reported in the supplement of paper PMC7530171.
Counter-ions that a name gives are not always drawn. ± gives the standard deviation.

Each compound was assayed on THP-1 (assay: THP-1 cell loss relative to DMSO control; higher = more host cell loss (toxicity); extreme values may be limits of the assay). Conditions: 10 µM; 4 days; infection: M. tuberculosis H37Rv.
Protocol: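 OICR kinase inhibitor library screened in duplicate at 10 uM against M. tuberculosis-infected THP-1 macrophages, 4 days at 37 C. THP-1 cell loss (cytotoxicity or loss of adherence) was quantified from Hoechst-stained nuclei counts by high-content imaging and normalised to the 1% DMSO control; 100 = complete loss of host cells.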

Row | SMILES | THP-1 cell loss [%]
1 | COc1cc2c(cc1OC)-c1[nH]nc(Nc3cccc(F)c3)c1C2 | 27.5 ± 16
2 | O=C1NC(=O)C(c2ccccc2[N+](=O)[O-])=C1Nc1ccc(O)c(Cl)c1 | 3.73 ± 5.3
3 | NC(=O)c1ccc(-c2nc(-c3ccc4c(c3)OCCO4)c(-c3ccccn3)[nH]2)cc1 | 43.2 ± 50
4 | O=C(CO)N1CCC(c2n[nH]c(-c3ccc(Cl)cc3)c2-c2ccncn2)CC1 | 11.1 ± 0.43
5 | CNC(=O)c1cc(Oc2ccc(NC(=O)Nc3ccc(Cl)c(C(F)(F)F)c3)c(F)c2)ccn1 | 43.8 ± 13
6 | OCCn1cc(-c2ccc3c(c2)CC/C3=N\O)c(-c2ccncc2)n1 | 9.27 ± 7.9
7 | CN1CCN(CCOc2cc(OC3CCOCC3)c3c(Nc4c(Cl)ccc5c4OCO5)ncnc3c2)CC1 | 20.5 ± 7
8 | Clc1ccc(Nc2nnc(Cc3ccncc3)c3ccccc23)cc1 [Vatalanib dihydrochloride] | 39.2 ± 3.4
9 | CC(=O)c1c(C)c2cnc(Nc3ccc(N4CCNCC4)cn3)nc2n(C2CCCC2)c1=O | 30.5 ± 8.2
10 | COc1cc2ncnc(Nc3cccc(Cl)c3)c2cc1OC [Tyrphostin AG 1478 mesylate] | 41.5 ± 9.7
11 | NS(=O)(=O)c1nn2cc(-c3ccccc3)nc2s1 | 5.48 ± 7.7
12 | CN(C)c1cc2c(Nc3ccc4c(cnn4Cc4ccccc4)c3)ncnc2cn1 | 62.6 ± 18
13 | COc1cc(/C=C(\C#N)C(N)=O)cc(CSc2nc3ccccc3s2)c1O | 3 ± 4.2
14 | Nc1ncnc2nc(-c3ccc(N4CCOCC4)nc3)cc(-c3cccc(Br)c3)c12 [ABT-702 dihydrochloride] | 24.4 ± 13
15 | O=c1oc2c(O)c(O)cc3c(=O)oc4c(O)c(O)cc1c4c23 [Ellagic acid] | 5.06 ± 7.2
16 | Cc1[nH]c(/C=C2\C(=O)Nc3ccc(S(=O)(=O)Cc4c(Cl)cccc4Cl)cc32)c(C)c1C(=O)N1CCC[C@@H]1CN1CCCC1 | 19.1 ± 12
17 | Cc1cnc(-c2cnc(NCCNc3ccc(C#N)cn3)nc2-c2ccc(Cl)cc2Cl)[nH]1 | 13.7 ± 5
18 | CC(C)n1nc(-c2cc3cc(O)ccc3[nH]2)c2c(N)ncnc21 | 92.9 ± 10
19 | CC(C)(C)c1cc(NC(=O)Nc2ccc(-c3cn4c(n3)sc3cc(OCCN5CCOCC5)ccc34)cc2)no1 | 82.1 ± 1.3
20 | Cn1cncc1[C@@](N)(c1ccc(Cl)cc1)c1ccc2c(c1)c(-c1cccc(Cl)c1)cc(=O)n2C [Tipifarnib] | 29.6 ± 27

Row | SMILES | THP-1 cell loss [%]
21 | COc1cc(OC)c(/C=C/S(=O)(=O)Cc2ccc(OC)c(NCC(=O)O)c2)c(OC)c1 | 44.7 ± 2.4
22 | Cc1cc(Nc2ncc3cc(-c4c(Cl)cccc4Cl)c(=O)n(C)c3n2)ccc1F | 88.1 ± 17
23 | Cc1cc(Nc2nc(N[C@@H](C)c3ccc(F)cc3)c(C#N)cc2F)n[nH]1 | 39 ± 9.1
24 | NCC(=O)Nc1ccc(-n2nc(C(F)(F)F)cc2-c2ccc3c(ccc4ccccc43)c2)cc1 | 33.1 ± 2.5
25 | CNS(=O)(=O)Nc1nccc(Cc2c(C)c3ccc(Oc4ncccn4)cc3oc2=O)c1F | 100
26 | O=C(C=Cc1ccccc1)NC(NC(=S)Nc1ccc(Cl)cc1)C(Cl)(Cl)Cl (stereo not given) | 63.6 ± 52
27 | O=c1[nH]nc(Sc2ncc([N+](=O)[O-])s2)n1-c1ccc2c(c1)OCCO2 | 31.1 ± 44
28 | CCOc1cc(N2CCC(O)CC2)ccc1Nc1ncc2c(n1)N(C)c1ccccc1C(=O)N2C | 100
29 | CCN(CCO)CCCOc1ccc2c(Nc3cc(CC(=O)Nc4cccc(F)c4)[nH]n3)ncnc2c1 | 7.76 ± 6.5
30 | O=C1C(Cl)=C(NCCN2CCOCC2)C(=O)c2ncccc21 | 93.7 ± 8.8
31 | CC(NC(=O)C(C#N)=Cc1ccc(O)c(O)c1)c1ccccc1 (stereo not given) [Tyrphostin B44] | 3.72 ± 5.3
32 | Cc1csc(-c2nnc(Nc3ccc(Oc4ncccc4-c4ccnc(N)n4)cc3)c3ccccc23)c1 | 62.4 ± 53
33 | CC(C)(C)n1nc(-c2cccc3ccccc23)c2c(N)ncnc21 [1-Naphthyl PP1] | 13.6 ± 19
34 | CC[C@@H]1C(=O)N(C)c2cnc(Nc3ccc(C(=O)N[C@H]4CC[C@H](N5CCN(CC6CC6)CC5)CC4)cc3OC)nc2N1C(C)C | 100
35 | CNc1nccc(-c2cccnc2Oc2cc(C(=O)Nc3cccc(C(F)(F)F)c3)ccc2C)n1 | 100
36 | CC(C)(C)c1cnc(CSc2cnc(NC(=O)C3CCNCC3)s2)o1 | 100
37 | O=C1NCc2c1c1c3ccccc3[nH]c1c1[nH]c3ccccc3c21 | 35.8 ± 3.5
38 | Cc1cccc(-c2[nH]c(C(C)(C)C)nc2-c2ccc3c(c2)OCO3)n1 | 74 ± 1.8
39 | O=C(Nc1cccc(Cl)c1)Nc1ncc(CCNc2ncnc3ccsc23)s1 | 80.2 ± 4.3
40 | CC#CC(=O)Nc1cc2c(Nc3ccc(F)c(Cl)c3)ncnc2cn1 | 89.9 ± 14
